Laboratory results: PubChem BioAssay AID1159580 (chemical genetic matrix, 2015)
Values joined by “and” are separate entries in the source; they are usually repeats but may differ in a detail not shown here. Identical values can stand only once. The campaign covered roughly 5,500 compounds. About 2,000 (36%) were called active. About 18% were inconclusive and are not listed. Cut-off read from the data, not from the text of the source: active = normalized growth mostly below about 0.91 (no sharp cut-off); inconclusive = no clear call, values can overlap the other calls; inactive = mostly above about 0.92. The list shows a part of the results.

Assay: chemical genetic growth profiling, strain panel (AID 1159580);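 note: tested at 20 µM; growth read once vehicle control cultures reached saturation at 30 °C; 1 = growth at the plate median or of vehicle wells; lower values mean less growth of the strain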
Conditions: growth OD

Measured: normalized growth

CS(=O)(=O)Nc1ccc([N+](=O)[O-])cc1Oc1ccccc1
inactive: S. cerevisiae deletion strains, locus YJR066W, strain TOR1, stronger effect = lower value 0.962 | S. cerevisiae deletion strains, locus YJR075W, strain HOC1, stronger effect = lower value 1 | S. cerevisiae deletion strains, locus YKL009W, strain mrt4, stronger effect = lower value 0.944 | S. cerevisiae deletion strains, locus YKL068W, stronger effect = lower value 0.988 | S. cerevisiae deletion strains, locus YKL085W, strain MDH1 (second series), stronger effect = lower value 0.99 | S. cerevisiae deletion strains, locus YKL085W, strain MDH1, stronger effect = lower value 0.99 | S. cerevisiae deletion strains, locus YKL160W, strain elf1, stronger effect = lower value 0.987 | S. cerevisiae deletion strains, locus YKL190W, strain CNB1, stronger effect = lower value 0.983 | S. cerevisiae deletion strains, locus YKR001C, strain vps1, stronger effect = lower value 0.938 | S. cerevisiae deletion strains, locus YKR026C, strain gcn3, stronger effect = lower value 0.987 | S. cerevisiae deletion strains, locus YKR091W, strain srl3, stronger effect = lower value 0.993 | S. cerevisiae deletion strains, locus YLL001W, strain dnm1, stronger effect = lower value 0.975 | S. cerevisiae deletion strains, locus YLL026W, stronger effect = lower value 0.993 | S. cerevisiae deletion strains, locus YLL041C, strain sdh2, stronger effect = lower value 0.995 | S. cerevisiae deletion strains, locus YLR027C, strain aat2, stronger effect = lower value 1 | S. cerevisiae deletion strains, locus YLR039C, strain RIC1, stronger effect = lower value 0.839 | S. cerevisiae deletion strains, locus YLR058C, strain SHM2, stronger effect = lower value 0.966 | S. cerevisiae deletion strains, locus YLR102C, strain apc9, stronger effect = lower value 0.984 | S. cerevisiae deletion strains, locus YLR113W, strain HOG1, stronger effect = lower value 1.03 | S. cerevisiae deletion strains, locus YLR221C, strain rsa3, stronger effect = lower value 0.994 | S. cerevisiae deletion strains, locus YLR258W, strain gsy2, stronger effect = lower value 0.988 | S. cerevisiae deletion strains, locus YLR262C, strain YPT6 (second series), stronger effect = lower value 0.889 | S. cerevisiae deletion strains, locus YLR262C, strain YPT6, stronger effect = lower value 0.75 | S. cerevisiae deletion strains, locus YLR268W, strain sec22, stronger effect = lower value 0.958 | S. cerevisiae deletion strains, locus YLR320W, strain mms22, stronger effect = lower value 0.994 | S. cerevisiae deletion strains, locus YLR330W, strain CHS5, stronger effect = lower value 0.993 | S. cerevisiae deletion strains, locus YLR342W, strain FKS1 (second series), stronger effect = lower value 1.08 | S. cerevisiae deletion strains, locus YLR342W, strain FKS1, stronger effect = lower value 0.997 | S. cerevisiae deletion strains, locus YLR357W, strain rsc2, stronger effect = lower value 0.986 | S. cerevisiae deletion strains, locus YLR370C, strain arc18, stronger effect = lower value 0.999 | S. cerevisiae deletion strains, locus YLR371W, strain rom2, stronger effect = lower value 0.984 | S. cerevisiae deletion strains, locus YLR384C, strain iki3, stronger effect = lower value 0.991 | S. cerevisiae deletion strains, locus YLR418C, strain cdc73, stronger effect = lower value 1.01 | S. cerevisiae deletion strains, locus YML016C, strain PPZ1, stronger effect = lower value 0.989 | S. cerevisiae deletion strains, locus YML032C, strain rad52, stronger effect = lower value 0.958 | S. cerevisiae deletion strains, locus YML120C, strain ndi1, stronger effect = lower value 0.993 | S. cerevisiae deletion strains, locus YML124C, strain tub3, stronger effect = lower value 0.982 | S. cerevisiae deletion strains, locus YMR058W, strain fet3, stronger effect = lower value 0.993 | S. cerevisiae deletion strains, locus YMR078C, strain ctf18, stronger effect = lower value 0.975 | S. cerevisiae deletion strains, locus YMR125W, strain sto1, stronger effect = lower value 0.984 | S. cerevisiae deletion strains, locus YMR129W, stronger effect = lower value 0.983 | S. cerevisiae deletion strains, locus YMR205C, strain PFK2, stronger effect = lower value 0.974 | S. cerevisiae deletion strains, locus YMR223W, strain ubp8, stronger effect = lower value 0.993 | S. cerevisiae deletion strains, locus YMR231W, strain pep5, stronger effect = lower value 1 | S. cerevisiae deletion strains, locus YMR307W, strain GAS1, stronger effect = lower value 1.05 and 0.989 | S. cerevisiae deletion strains, locus YNL067W, strain RPL9B, stronger effect = lower value 0.953 | S. cerevisiae deletion strains, locus YNL071W, strain lat1, stronger effect = lower value 1 | S. cerevisiae deletion strains, locus YNL128W, strain TEP1, stronger effect = lower value 0.981 and 0.986 | S. cerevisiae deletion strains, locus YNL175C, strain NOP13, stronger effect = lower value 0.995 | S. cerevisiae deletion strains, locus YNL183C, strain NPR1, stronger effect = lower value 0.943 | S. cerevisiae deletion strains, locus YNL197C, strain WHI3, stronger effect = lower value 0.99 | S. cerevisiae deletion strains, locus YNL209W, strain ssb2, stronger effect = lower value 0.994 | S. cerevisiae deletion strains, locus YNL224C, strain SQS1, stronger effect = lower value 1 | S. cerevisiae deletion strains, locus YNL233W, strain BNI4, stronger effect = lower value 0.927 | S. cerevisiae deletion strains, locus YNL248C, strain rpa49, stronger effect = lower value 1 | S. cerevisiae deletion strains, locus YNL250W, strain rad50, stronger effect = lower value 0.999 | S. cerevisiae deletion strains, locus YNL271C, strain bni1, stronger effect = lower value 0.972 | S. cerevisiae deletion strains, locus YNL298W, strain CLA4, stronger effect = lower value 0.966 | S. cerevisiae deletion strains, locus YNL307C, strain MCK1, stronger effect = lower value 0.966 | S. cerevisiae deletion strains, locus YNL322C, strain KRE1 (second series), stronger effect = lower value 0.994 | S. cerevisiae deletion strains, locus YNL322C, strain KRE1, stronger effect = lower value 0.986 and 1.01 | S. cerevisiae deletion strains, locus YNR049C, strain mso1, stronger effect = lower value 0.99 | S. cerevisiae deletion strains, locus YNR052C, strain pop2, stronger effect = lower value 0.976 | S. cerevisiae deletion strains, locus YOL006C, strain TOP1, stronger effect = lower value 0.841 | S. cerevisiae deletion strains, locus YOL012C, strain htz1 1.03 | S. cerevisiae deletion strains, locus YOL147C, strain pex11, stronger effect = lower value 0.98 | S. cerevisiae deletion strains, locus YOR001W, strain rrp6, stronger effect = lower value 0.99 | S. cerevisiae deletion strains, locus YOR061W, strain CKA2, stronger effect = lower value 0.964 | S. cerevisiae deletion strains, locus YOR069W, strain VPS5, stronger effect = lower value 0.994 | S. cerevisiae deletion strains, locus YOR070C, strain gyp1, stronger effect = lower value 0.986 | S. cerevisiae deletion strains, locus YOR080W, strain dia2, stronger effect = lower value 0.991 | S. cerevisiae deletion strains, locus YOR083W, strain WHI5 (second series), stronger effect = lower value 0.991 | S. cerevisiae deletion strains, locus YOR083W, strain WHI5, stronger effect = lower value 0.986 | S. cerevisiae deletion strains, locus YOR106W, strain vam3, stronger effect = lower value 1.01 | S. cerevisiae deletion strains, locus YOR136W, strain idh2, stronger effect = lower value 0.977 | S. cerevisiae deletion strains, locus YOR144C, strain elg1, stronger effect = lower value 0.981 | S. cerevisiae deletion strains, locus YOR184W, strain ser1, stronger effect = lower value 0.951 | S. cerevisiae deletion strains, locus YOR231W, strain MKK1, stronger effect = lower value 1.06 | S. cerevisiae deletion strains, locus YOR265W, strain rbl2, stronger effect = lower value 1.01 | S. cerevisiae deletion strains, locus YOR270C, strain vph1, stronger effect = lower value 0.97 | S. cerevisiae deletion strains, locus YOR290C, strain snf2, stronger effect = lower value 0.954 | S. cerevisiae deletion strains, locus YOR316C, strain cot1, stronger effect = lower value 0.961 | S. cerevisiae deletion strains, locus YPL051W, strain arl3, stronger effect = lower value 0.993 | S. cerevisiae deletion strains, locus YPL055C, strain LGE1, stronger effect = lower value 0.879 | S. cerevisiae deletion strains, locus YPL078C, strain atp4, stronger effect = lower value 0.994 | S. cerevisiae deletion strains, locus YPL106C, strain sse1, stronger effect = lower value 0.991 | S. cerevisiae deletion strains, locus YPL240C, strain hsp82, stronger effect = lower value 0.978 | S. cerevisiae deletion strains, locus YPL241C, strain CIN2, stronger effect = lower value 1.01 | S. cerevisiae deletion strains, locus YPL256C, strain CLN2, stronger effect = lower value 1.03 | S. cerevisiae deletion strains, locus YPR119W, strain clb2, stronger effect = lower value 0.973 | S. cerevisiae deletion strains, locus YPR141C, strain kar3, stronger effect = lower value 0.973 | S. cerevisiae deletion strains, locus YPR163C, strain tif3, stronger effect = lower value 0.988 | S. cerevisiae deletion strains, locus YPR167C, strain met16, stronger effect = lower value 0.986 | S. cerevisiae deletion strains, strain wtn01, stronger effect = lower value 0.968 | S. cerevisiae strains, strain wild type, stronger effect = lower value 0.978
